Experiment [1] is described as follows: Cell Viability - LYMP1-003 - Assay at 24 hr (AID 963). Also: potency is read from the fitted curve at half-maximal effect. The conditions noted are these: LYMP1-003 lymphoblastoid cell viability; series mostly up to 92.2 µM. A digest of the protocol:
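Human lymphoblastoid LYMP1-003 cells (2500/well) were rested 5 hr at 37 C, then exposed to compounds in complete medium for 24 hr at 37 C. Cellular ATP was quantified by CellTiter-Glo luminescence, and AC50 values came from Hill fits of concentration-response data.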

Experiment [2] can be described thus: Cell Viability - LYMP1-003 - Assay at 40 hr (AID 964). Also: nearly all actives have a fitted effect of over 60% in size. Also: potency is read from the fitted curve at half-maximal effect. The conditions noted are these: LYMP1-003 lymphoblastoid viability; series mostly up to 92.2 µM. Summed up:
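Human lymphoblastoid LYMP1-003 cells, 2500/well in complete medium, rested 5 hr at 37 C, then exposed to compounds for 40 hr at 37 C. Viability read as intracellular ATP by CellTiter-Glo luminescence; AC50 from Hill fits of concentration-response data.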

Experiment [3] is described as follows: Cell Viability - LYMP2-003 (AID 965).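 Also: cells exposed to compounds for 24 h before reading; nearly all actives have a fitted effect of over 50% in size.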 Also: potency is read from the fitted curve at half-maximal effect. The conditions noted are these: LYMP2-003 lymphoblastoid cell viability; series mostly up to 92.2 µM. Summed up:
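qHTS, human lymphoblastoid line, 2500 cells/well, complete medium. 24 h drug, 37 C. ATP-based luminescent readout; Hill-fit AC50.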

Experiment [4] in a line: Cell Viability - LYMP2-004 (AID 966). Also: nearly all actives have a fitted effect of over 65% in size. Also: potency is read from the fitted curve at half-maximal effect. The note with it: LYMP2-004 lymphoblastoid cell viability, qHTS; series mostly up to 92.2 µM. Summed up: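 Human lymphoblastoid cells (2500/well) in complete medium were treated with compounds for 24 hr at 37 C, then intracellular ATP was measured by CellTiter-Glo luminescence. AC50 values came from Hill-equation fits of concentration-response data.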
Background: In qHTS, concentration-response curves come from the screen itself.

A short description of experiment [5]: Cell Viability - LYMP2-005 (AID 967). The note with it: LYMP2-005 lymphoblastoid cell viability; series mostly up to 92.2 µM. A digest of the protocol:
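Luciferase-based ATP quantitation served as the viability measure in human lymphoblastoid LYMP2-005 cells exposed to test compounds for 24 h at 37 C in complete culture medium. Potency (AC50) was obtained by fitting concentration-response curves with the Hill equation.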

Experiment [6] is described as follows: Cell Viability - LYMP2-013 (AID 970). Also: nearly all actives have a fitted effect of over 55% in size. Also: potency is read from the fitted curve at half-maximal effect. The conditions noted are these: LYMP2-013 lymphoblastoid cells viability; series mostly up to 92.2 µM. A digest of the protocol:
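Human lymphoblastoid cells, 2500/well, were preincubated 5 hr at 37 C, then treated with compounds for 24 hr at 37 C in complete medium. Intracellular ATP was read by CellTiter-Glo luminescence; AC50 from Hill-equation fits of concentration-response data.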

Experiment [7] can be described thus: Cell Viability - LYMP2-015 (AID 971). Also: nearly all actives have a fitted effect of over 55% in size. Also: potency is read from the fitted curve at half-maximal effect. The note with it: LYMP2-015 lymphoblastoid cell viability; series mostly up to 92.2 µM. A digest of the protocol: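 Human lymphoblastoid cells (2500/well) in complete medium were preincubated 5 hr at 37 C, then compound-treated 24 hr at 37 C. Intracellular ATP was read by CellTiter-Glo luminescence after 30 min at room temperature; AC50 came from Hill-equation concentration-response fits.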

The nature of experiment [8]: Cell Viability - LYMP2-017 (AID 972). Also: nearly all actives have a fitted effect of over 55% in size. Also: potency is read from the fitted curve at half-maximal effect. The note with it: LYMP2-017 lymphoblastoid cell viability; series mostly up to 92.2 µM. Summed up:
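Human lymphoblastoid cells (2500/well) were seeded in complete medium, held 5 hr at 37 C, then exposed to compounds for 24 hr at 37 C. Intracellular ATP was read by CellTiter-Glo luminescence after 30 min at room temperature, with AC50 values from Hill-equation fits.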

The nature of experiment [9]: Cell Viability - LYMP2-019 (AID 973). Also: nearly all actives have a fitted effect of over 55% in size. Also: potency is read from the fitted curve at half-maximal effect. The conditions noted are these: LYMP2-019 lymphoblastoid cell line viability; series mostly up to 92.2 µM. Summed up:
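Human lymphoblastoid cells were seeded at 2500 cells/well, preincubated 5 hr at 37 C, then exposed to compounds for 24 hr at 37 C in complete medium. Intracellular ATP was measured by CellTiter-Glo luminescence; AC50 from Hill fits.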

Experiment [10] is described as follows: Cell Viability - LYMP2-021 (AID 974). Also: potency is read from the fitted curve at half-maximal effect. The conditions noted are these: LYMP2-021 lymphoblastoid cells viability; series mostly up to 92.2 µM. Summed up:
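Human lymphoblastoid cells (2500/well) were preincubated 5 hr at 37 C, then exposed to compounds for 24 hr at 37 C in complete medium. Intracellular ATP was read by CellTiter-Glo luminescence; AC50 came from Hill-equation fits of concentration-response data.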

Structures are written as SMILES. Results filed as inconclusive are left out. Activity calls are given as the source filed them. Calls follow the shape of the dose curve; as a rule, active = well fitted curve in the direction sought with a large enough effect; inconclusive = small, poorly fitted or top-dose-only effect, or another doubt; inactive = no such curve, though single readings can be large; an effect the other way counts as inactive or inconclusive.

As for `CC(=O)c1ccc(S(=O)(=O)NC(=O)NC2CCCCC2)cc1`, the Potency entry in [1], in [2], in experiment [3], in experiment [4], in experiment [6] and in [7] was “inactive” each time. Besides, the Potency entry in experiment [8], in experiment [9] and in experiment [10] was “inactive” each time. Further, the outcome in experiment [5] was inactive.
For `CN(C)CCC(c1ccccc1)c1ccccn1` (stereo unspecified), the Potency result in experiment [1], in experiment [2], in experiment [3], in experiment [4], in experiment [6] and in experiment [7] was “inactive” each time. The Potency entry in [8], in experiment [9] and in experiment [10] was “inactive” in each case. For the same molecule, the result in [5] was inactive.
As to `CCCNC(=O)NS(=O)(=O)c1ccc(Cl)cc1`, the Potency result in [1], in experiment [2], in [3], in experiment [4], in [6] and in experiment [7] was “inactive” each time. For the same molecule, the Potency entry in experiment [8], in experiment [9] and in experiment [10] was “inactive” in each case. For the same molecule, in experiment [5], the result was inactive.
Regarding `CC1=C(/C=C/C(C)=C/C=C/C(C)=C/C(=O)Nc2ccc(O)cc2)C(C)(C)CCC1`, the Potency in [1] is 50.1 µM (active); in experiment [2], 39.8 µM (active); in [3], 39.8 µM (active); in experiment [4] it was 39.8 µM (active); in experiment [6], 50.1 µM (active); in [8] it was 50.1 µM (active). Moreover, the Potency in [9] and in experiment [10] was 50.1 µM (active) throughout.
For `O=c1[nH]cnc2c1ncn2[C@H]1CC[C@@H](CO)O1`, the Potency entry in [1], in experiment [2], in experiment [3], in [4], in experiment [6] and in [7] was “inactive” each time. Also, the Potency entry in experiment [8], in [9] and in experiment [10] was “inactive” each time. Further, in experiment [5], the result was inactive.
For the molecule `O=C1NC(=O)C(c2ccccc2)(c2ccccc2)N1`, the Potency result in experiment [1], in experiment [2], in experiment [3], in experiment [4], in experiment [6] and in [7] was “inactive” throughout. The Potency entry in [8], in experiment [9] and in [10] was “inactive” in each case. The outcome in [5] was inactive.
As for `O=C(O)Cc1cccc2ccccc12`, the Potency entry in [1], in experiment [2], in [3], in experiment [4], in [6] and in [7] was “inactive” in each case. Besides, the Potency entry in experiment [8], in experiment [9] and in experiment [10] was “inactive” each time. Besides, the outcome in experiment [5] was inactive.
In the case of `O=c1cc(-c2ccc(O)cc2)oc2cc(O)cc(O)c12`, the Potency entry in experiment [1], in [3], in experiment [4] and in experiment [9] was “inactive” in each case. In experiment [5], the result was inactive.
Consider `CC/C(=C(\c1ccccc1)c1ccc(OCCN(C)C)cc1)c1ccccc1`, for which the Potency in experiment [2] was 50.1 µM (active); in experiment [3], 39.8 µM (active); in experiment [6], 50.1 µM (active); in experiment [8] it was 50.1 µM (active); in experiment [9], 50.1 µM (active); in experiment [10], 50.1 µM (active).
As to `CCCCC1C(=O)N(c2ccccc2)N(c2ccccc2)C1=O`, the Potency entry in experiment [1], in experiment [2], in [3], in experiment [4], in experiment [6] and in experiment [7] was “inactive” throughout. Further, the Potency result in [9] and in experiment [10] was “inactive” throughout. Moreover, the call in experiment [5] was inactive.
As to `O=c1c(O)c(-c2ccc(O)cc2)oc2cc(O)cc(O)c12`, the Potency result in experiment [1], in experiment [2], in experiment [3], in [4], in [6] and in [7] was “inactive” each time. In addition, the Potency entry in experiment [8], in experiment [9] and in experiment [10] was “inactive” in each case. For the same molecule, the outcome in experiment [5] was inactive.
For `CC(=O)O[C@]1(C(C)=O)CC[C@H]2[C@@H]3C=C(Cl)C4=CC(=O)[C@@H]5C[C@@H]5[C@]4(C)[C@H]3CC[C@@]21C`, the Potency result in experiment [1], in [2], in [3], in experiment [6], in experiment [7] and in experiment [8] was “inactive” each time. Moreover, the Potency entry in experiment [9] and in experiment [10] was “inactive” in each case.
As for `O=C(O)c1cc(O)c2c(c1)C(=O)c1cccc(O)c1C2=O`, the Potency entry in experiment [1], in experiment [2], in experiment [3] and in experiment [4] was “inactive” in each case. Further, the result in experiment [5] was inactive. The Potency in [7] is 50.1 µM (active).
Consider `O=c1c(-c2ccc(O)cc2)coc2cc(O)ccc12`, for which the Potency result in [1], in experiment [3], in [4], in experiment [6], in experiment [7] and in experiment [8] was “inactive” throughout. The Potency entry in experiment [9] and in [10] was “inactive” in each case. In [5], the outcome was inactive.
As to `CCn1cc(C(=O)O)c(=O)c2ccc(C)nc21`, the Potency entry in experiment [1], in experiment [2], in [3], in experiment [4], in experiment [6] and in [7] was “inactive” in each case. Also, the Potency result in experiment [8], in [9] and in [10] was “inactive” each time. In experiment [5], the result was inactive.

For the origin of these results see PubChem BioAssay (NCATS).
